# Test results as given in PubChem BioAssay (NCI).
# About 83,000 compounds went through this panel and 20% of them were active in at least one assay; those are over-represented in the sample as a whole.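 Values shown are percent growth following 48 h exposure of cells in 96-well plates to a single concentration of compound; below 10 was considered active.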 Activity calls are given as the source filed them.
# System: RPMI-8226 leukemia
# Assay: NCI-60 one-dose screen, 48 h (100 = growth as untreated, 0 = no growth, -100 = all killed)
# Conditions: 10 µM
row,Structure (SMILES),growth
1,O=S(=O)(Nc1ncccn1)c1ccc(-n2c(-c3ccc(Br)cc3)nc(-c3ccccc3)c2-c2ccccc2)cc1,33.8% (inactive)
2,Cc1ccc2nc(COc3ccc(C(=O)NNC(=S)NC(=O)c4ccccc4)cc3)[nH]c2c1,64.9% (inactive)
3,N#Cc1c(NC(=O)c2ccc(C(F)(F)F)c(Cl)c2)sc2c1CCC(=O)C2,0.426% (active)
4,CN1CCN(c2ccc(C(=O)/C=C/c3cc(C(F)(F)F)ccc3Cl)cc2)CC1,3.72% (active)
5,CN1CCN(Cc2ccc(C(=O)Nc3cccc(Nc4ccc5c(O)cccc5n4)c3)cc2C(F)(F)F)CC1,-10.6% (active)
6,CC(C)(C)c1ccc(NCc2cn(-c3ccc(C(=O)O)cc3)nc2-c2ccc(C#N)cc2)cc1,14.6% (inactive)
7,CCOc1ccc(/C=N/NC(=O)Cn2nc(Cc3ccc([N+](=O)[O-])cc3)c3onc(C)c3c2=O)cc1,68.9% (inactive)

# System: OVCAR-8 ovarian
# Assay: as above
# Conditions: 10 µM
row,Structure (SMILES),growth
1,N#Cc1ccc(-c2nn(-c3ccc(C(=O)O)cc3)cc2CNc2ccc(Oc3ccccc3)cc2)cc1,39.2% (inactive)
2,COc1cc2c(cc1OC)CN(CCCCOc1cc(O)c3c(=O)cc(-c4ccccc4)oc3c1)CC2,85.1% (inactive)
3,Cc1cc(=O)oc2cc(OCCCCOc3ccc(/C=C/C(=O)Nc4ccc(F)c(Cl)c4)cc3)ccc12,85.2% (inactive)
4,COc1ccc(CN2[C@@H](C(=O)NCc3ccc(C(=O)NO)cc3)Cc3c([nH]c4ccccc34)[C@@H]2C2CC2)cc1,16.7% (inactive)
5,COC(=O)c1c(C(=O)OC)c2n(c1C)[C@@H]([C@@H](C)[C@H]1CC[C@H]3[C@@H]4CCC5=CC(=O)CC[C@]5(C)[C@H]4CC[C@]13C)SC2,26.7% (inactive)
6,O=C1CCC(N2Cc3cc(CC(=O)Nc4ccc(N5CCCCC5)cc4)ccc3C2=O)C(=O)N1 (configuration not stated),20.9% (inactive)
7,Cn1cc(-c2cc(N)n3nc(-c4c[nH]c5ccc(Br)cc45)cc3n2)c2cc(Br)cnc21,-41.6% (active)
8,COc1ccc(C(=O)CSc2nnc(-c3c[nH]c4ccccc34)n2-c2ccccc2)cc1,15.5% (inactive)
9,CC(C)C1=C[C@@]23CC[C@@H]4[C@](C)(CCC[C@]4(C)C(=O)NCc4ccccc4)[C@H]2C[C@@H]1[C@H]1C(=O)CCC(=O)[C@H]13,75.1% (inactive)
10,Nc1nc(Nc2ccccc2)nn1Cc1c(Cl)cccc1Cl,42.3% (inactive)
11,Cc1ccc2nc(COc3ccc(C(=O)NNC(=S)NCCc4ccccc4)cc3)[nH]c2c1,13.1% (inactive)
12,COc1cc2c3c(n(CCCn4ccnc4)c(=O)c2cc1OC)-c1nc2c(cc1C3=O)OCO2,43.6% (inactive)
13,Cc1ccc(/C(N)=N/c2sc(-c3ccccc3)nc2-c2ccccc2)cc1,91.4% (inactive)
14,Cc1cccc(NC(=O)CSc2nc3ccc(F)cc3c(=O)n2-c2ccc(Cl)cc2)c1C,32.5% (inactive)
15,CCCn1c(=O)c2[nH]c(-c3ccc(OCc4nc5ccc(C)cc5[nH]4)cc3)nc2n(CCC)c1=O,17.3% (inactive)
16,O=S(=O)(Nc1ncccn1)c1ccc(-n2c(-c3ccccc3)nc(-c3ccccc3)c2-c2ccccc2)cc1,97.4% (inactive)
17,Cc1ccc(C(=O)NNC(=O)CSc2nc3ccccc3c(=O)[nH]2)cc1,97.8% (inactive)
18,COc1cc(OC(F)(F)F)ccc1C(=O)Nc1sc2c(c1C#N)CCC(=O)C2,93% (inactive)
19,COc1ccc(C(=O)Nc2sc3c(c2C#N)CCC(=O)C3)cc1C(F)(F)F,2.79% (active)
20,COc1ccc(-c2c(N)c(=O)n(C)c3ccccc23)cc1,73.9% (inactive)

row,Structure (SMILES),growth
1,COc1ccc2c(c1)N=C(C(=O)O)/C2=C/c1sc(Nc2ccc(O)cc2)nc1O,80.8% (inactive)
2,CN(C)c1ccc(/C=C/c2nc3ccccc3c(=O)n2CC(=O)Nc2ccc(Cl)cc2)cc1,2.8% (active)
3,COc1ccccc1C(=O)NNC(=O)CSc1nc2c(c(=O)[nH]1)CCCC2,109% (inactive)
4,CN(C)c1nc(NCCNS(=O)(=O)c2ccc(C(=O)/C=C/c3ccccc3)cc2)nc(Nc2ccc(F)cc2)n1,41.9% (inactive)
5,CN(CCO)c1oc(-c2ccccc2)nc1[P+](c1ccccc1)(c1ccccc1)c1ccccc1,12.3% (inactive)
6,CCOC(=O)C1=C(N)N(c2ccccc2)C2=C(C(=O)CC(C)(C)C2)C1c1ccccc1OC (configuration not stated),108% (inactive)
7,CCOC(=O)C1=C(N)N(c2ccccc2)C2=C(C(=O)CC(C)(C)C2)C1c1ccc(Cl)cc1 (configuration not stated),61.1% (inactive)
8,Brc1ccc(N/N=C/c2c[nH]c3ccccc23)nc1,44.3% (inactive)
9,C=CCn1c(SCC(=O)Nc2ccc(C(=O)/C=C/c3ccccc3)cc2)nnc1-c1c[nH]c2ccccc12,64.7% (inactive)
10,C/C(=C\CSc1ccccc1C(=O)O)CCCC(C)CCCC(C)CCCC(C)C (configuration not stated),54% (inactive)
11,COc1cc2c(cc1OC)/C(=C\c1sc(Nc3ccc(O)cc3)nc1O)C(C(=O)O)=N2,22.8% (inactive)
12,COc1ccc(Nc2nc(N)n(Cc3cccc(Br)c3)n2)cc1,26.2% (inactive)
13,CC[C@]12C=CCN3CC[C@@]4(c5cc(C#CCNc6ccc(C)c(Nc7nccc(-c8cccnc8)n7)c6)c(OC)cc5N(C)[C@H]4[C@@](O)(C(=O)OC)[C@@H]1OC(C)=O)C32 (some centres not stated),48.6% (inactive)
14,O=S(=O)(Nc1ncccn1)c1ccc(-n2c(-c3ccc(Br)cc3)nc(-c3ccccc3)c2-c2ccccc2)cc1,50.5% (inactive)
15,Cc1ccc2nc(COc3ccc(C(=O)NNC(=S)NC(=O)c4ccccc4)cc3)[nH]c2c1,42.1% (inactive)
16,N#Cc1c(NC(=O)c2ccc(C(F)(F)F)c(Cl)c2)sc2c1CCC(=O)C2,-34% (active)
17,CN1CCN(c2ccc(C(=O)/C=C/c3cc(C(F)(F)F)ccc3Cl)cc2)CC1,-51.5% (active)
18,CN1CCN(Cc2ccc(C(=O)Nc3cccc(Nc4ccc5c(O)cccc5n4)c3)cc2C(F)(F)F)CC1,-19.5% (active)
19,CC(C)(C)c1ccc(NCc2cn(-c3ccc(C(=O)O)cc3)nc2-c2ccc(C#N)cc2)cc1,28.5% (inactive)
20,CCOc1ccc(/C=N/NC(=O)Cn2nc(Cc3ccc([N+](=O)[O-])cc3)c3onc(C)c3c2=O)cc1,-16.5% (active)
